FUS suppressor = suppressors of FUS proteinopathy in yeast | S. cerevisiae FUS-expressing, growth rescue, OD600, 24 h | Potency, µM (titrated, usually from 76.6 µM), hits mostly activators | hit rate 0.24% among 390,000 | AID 1347120;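 note: plate controls were DMSO vehicle for no effect and reference control for full effect; nearly all actives have a fitted effect of over 55% in size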
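Restored growth of FUS-toxic S. cerevisiae, read as 600 nm absorbance after 24 h at 30C in galactose medium (starting OD 0.005). Controls CP55940 and DMSO.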
aSyn rescue = rescues yeast growth from alpha-synuclein toxicity; Yeast expressing alpha-synuclein, growth rescue, BacTiter-Glo, 24 h; Potency, µM (titrated, usually from 46.1 µM), without a hit: top-dose growth rescue (activation), most hits filed as activators; hit rate 0.14% among 370,000; note: % of control where 0% means no effect; nearly all actives have a fitted effect of over 65% in size
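Screening used galactose-induced yeast with toxic alpha-synuclein levels, exposed to compound for 24 hr at 30 deg C. Cell growth, read with BacTiter-Glo luminescence, gave the measured signal.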
ClpP mod = qHTS Assay for Activators of ClpP | purified B. subtilis ClpP, FRET peptide cleavage, 20 min | hit rate 1.9% among 340,000 | Potency, µM (titrated, usually from 57.5 µM), inactives show top-dose activity change, negative = active | ATP-dependent Clp protease proteolytic subunit (Bacillus subtilis (strain 168)), P80244; active = well fitted falling curve with a large enough effect; inconclusive = small, poorly fitted or top-dose-only effect; inactive = no such curve, though single readings can be large or run the other way; note: the source files actives as falling curves though it sought activators and does not explain the sign; nearly all actives have a fitted effect of over 65% in size
Target sequence (P80244 whole entry, looked up): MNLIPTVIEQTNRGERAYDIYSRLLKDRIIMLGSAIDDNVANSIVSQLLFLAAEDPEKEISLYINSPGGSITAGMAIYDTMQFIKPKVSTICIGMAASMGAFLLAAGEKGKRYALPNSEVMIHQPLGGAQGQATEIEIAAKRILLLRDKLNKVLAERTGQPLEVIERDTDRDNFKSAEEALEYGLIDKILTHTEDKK
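Buffer: 100 mM Tris/HCl pH8, 100 mM KCl, 0.05% low protease BSA, 2.5% glycerol, 0.01% Tween-20. ClpP 10 microg/mL final; 20 min RT; delta FRET normalized to ADEP and DMSO controls.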
MmCpn inh = blocks the Methanococcus maripaludis chaperonin Mm-Cpn; purified Mm-Cpn ATPase, ADP Transcreener TR-FRET; Potency, µM (top dose mostly 76.9 µM), without a hit: at the highest dose activity, negative = inhibition, hits mostly inhibitors; hit rate 0.031% among 330,000; AID 504842; note: % is set by controls: 0 for no effect and ±100 for the full control effect; nearly all actives have a fitted effect of over 80% in size
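Eu-cryptate anti-ADP/ADP-d2 competition gives a ratio inversely related to ADP. Enzyme at 25 nM was pre-exposed to compound for 10 min, then given 10 uM ATP for 30 min, 37°C throughout.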
TDP-43 yeast inh = rescues yeast growth from TDP-43 toxicity; TDP-43 expressing yeast growth rescue, BacTiter-Glo, 24 h; Potency, µM (top dose mostly 46.1 µM), inactives show at the highest dose growth rescue (activation), actives largely listed as activators; hit rate 1.8% among 410,000; AID 652104; note: % of control where 0% means no effect; nearly all actives have a fitted effect of over 50% in size
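Luminescence from BacTiter-Glo reports growth of TDP-43-expressing yeast after 24 hr at 30 deg C with compound. Cells were raffinose-pregrown to mid-log, then seeded in galactose medium at OD600=0.02.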
Abeta yeast res = restores growth of yeast expressing A-beta42 peptide. yeast expressing A-beta42, growth rescue, OD600, 48 h; response scale: 0% DMSO, 100% iron-clioquinol control. Potency, µM (series often up to 46.1 µM), most hits filed as activators. hit rate 0.063% among 410,000; note: nearly all actives have a fitted effect of over 55% in size
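Growth rescue measured by 600 nm absorbance after 48 h yeast culture at 30 C with compound. Values normalized between DMSO and an equimolar ferric chloride plus clioquinol control.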
Numbers without * were called inactive; i = inactive; u = inconclusive; x = not tested or not shown; ! = not active in a repeat; [ ] = remark or other dose. An excerpt weighted towards active compounds, which were near 3.6% of everything screened. Unless noted, calls come from the whole dose curve; as a rule, active = well fitted curve in the direction sought with a large enough effect; inconclusive = small, poorly fitted or top-dose-only effect, or another doubt; inactive = no such curve, though single readings can be large; an effect the other way counts as inactive or inconclusive. Potency is the fitted concentration of half-maximal effect.

SMILES	FUS suppressor	aSyn rescue	ClpP mod	MmCpn inh	TDP-43 yeast inh	Abeta yeast res
COc1ccc(CNC(=O)CCSCc2ccccc2C)cc1	i	15.6%	x	0.4%	7.08µM*	i
COc1cc(NC(=O)Nc2cccc(-c3noc(C)n3)c2)cc(OC)c1OC	i	-3.6%	-6.0%	x	-6.0%	i
CCc1ccc(-c2cc(C)no2)cc1S(=O)(=O)Nc1ccc(C)cn1	i	-2.2%	31.6µM*!	0.4%	-7.7%	i
O=C(c1cnn(-c2ccc(F)cc2)c1-n1cccc1)N1CCN(c2ccc(Cl)cc2)CC1	i	2.4%	0.6%	x	0.0%	i
O=C(CN1CCCC1)N1CCCc2c1c(=O)oc1ccc(OCc3ccccc3)cc21	i	-5.9%	31.6µM*	-0.1%	-38.4%	i
O=C(c1cc(Br)ccc1O)N(Cc1ccco1)Cc1cccs1	x	-23.3%	u	x	x	x
Cc1cc(NC(=O)C(=O)c2cn(C)c3ccccc23)no1	i	-6.2%	x	1.4%	21.9%	i
CCOC(=O)[C@H]1[C@H]2COc3ccc(Cl)cc3[C@@H]2N2C(=O)c3cc(Cl)ccc3NC(=O)[C@@]12C	i	-4.7%	-12.8%	-4.7%	7.8%	3.55µM*
C[C@H](CO)N1C[C@H](C)[C@@H](CN(C)C(=O)Nc2ccc(C(F)(F)F)cc2)Oc2c(NC(=O)C3CCCCC3)cccc2C1=O	u	-10.7%	-1.6%	2.2%	u	i
O=C(NCc1ccc(F)c(F)c1)c1cccc2c(-c3cccnc3)coc12	i	5.0%	-11.9%	x	12.6µM*	i
C=C(C)Cn1c(SCC(=O)N/N=C(\C)c2ccc([N+](=O)[O-])cc2)nnc1-c1ccc(Br)cc1	i	x	x	x	x	x
COc1cc(C2C(C(=O)OC(C)C)=C(C)N=C3SCCC(=O)N32)ccc1OCc1ccccc1 (centres undefined)	u	x	-9.2%	x	-0.2%	i
COc1ccc(CC(=O)Nc2ccc3c(c2)C(=O)N(CCC(=O)O)C3=O)cc1	i	-2.2%	-1.5%	1.2%	u	i
COc1ccc(CCNC(=O)CCn2c(=O)c3ccccc3n(Cc3cc(C)ccc3C)c2=O)cc1OC	i	x	-5.6%	x	5.7%	i
CCC1CCCCN1CCCNC(=O)c1sc2nc(C)cc(C)c2c1-n1cccc1 (centres undefined)	i	x	-1.9%	x	-22.3%	i
CCc1ccc(-n2nc(CO)c(C(=O)NC)n2)cc1	i	x	14.1µM*	x	u	i
c1ccc(-c2cc(-c3nc4ccccc4[nH]3)c3ccccc3n2)cc1	i	-0.9%	17.8µM*	-12.8%	15.8µM*	i
O=S(=O)(c1ccc(F)cc1)c1snnc1-c1ccccc1	i	-5.8%	x	0.4%	14.1µM*	i
CCCCCOc1ccc(C(=O)NCC2(c3ccccc3)CCOCC2)cc1	u	3.1%	-1.1%	0.5%	-10.1%	i
Cc1cc(C(=O)NCCc2ccc(Cl)cc2)c2c(C)nn(-c3cccc(F)c3)c2n1	i	x	9.7%	x	0.0%[9.22 µM]	i
CC1Cc2nc(SCC(=O)NCC3CCCO3)n(-c3ccccc3)c(=O)c2S1 (centres undefined)	i	22.4µM*	-3.3%	x	-2.5%	i
COc1nc(Nc2cccc(C(F)(F)F)c2)nc(OC)n1	i	-9.0%	0.5%	-0.4%	14.1µM*	i
COc1ccccc1-c1ccc(/C=C2/C=C(C)OC2=O)o1	i	5.2%	31.6µM*	-3.0%	-0.9%	i
COc1ccccc1NC(=O)c1cc(=O)c2ccc(C)c(C)c2o1	i	x	-6.7%	x	25.3%	i
O=C(CCn1c(=O)sc2ccccc21)Nc1nc2ccccc2s1	i	11.8%	-0.4%	-0.7%	28.2µM*	i
SMILES	FUS suppressor	aSyn rescue	ClpP mod	MmCpn inh	TDP-43 yeast inh	Abeta yeast res
Cc1noc(C)c1COc1ccccc1C(=O)N(C)Cc1ccc(C(C)(C)C)cc1	i	4.9%	-0.4%	0.2%	35.5µM*	i
Cc1cc2n(n1)C(c1ccc(O)cc1)Nc1ccccc1-2 (centres undefined)	i	0.3%	28.2µM*	2.0%	u	i
COc1cc(OC)c(/C=C/c2c3ccccc3cc[n+]2C)c(OC)c1	x	-0.1%	-1.2%	x	x	x
Cc1cc(NC(=O)COC(=O)c2ccccc2NCCO)no1	x	7.2%	15.8µM*	-1.1%	-35.8%	i
COc1ccccc1C1=NOC(C)(c2sc(-c3ccc(Cl)cc3)nc2C)C1 (centres undefined)	i	3.6%	u	-10.9%	23.5%	i
CCCCOC(=O)c1cccc(NC(=O)CCC(=O)O)c1	i	4.3%	-2.8%	-1.0%	17.1%	i
O=C(CN(C(=O)OCC1c2ccccc2-c2ccccc21)[C@@H](Cc1ccccc1)C(=O)O)OCc1ccc(C(=O)NCc2ccccc2)cc1	25.1µM*	x	x	x	x	x
O=C(Cc1ccccc1)Nc1nnc(-c2cccs2)s1	i	-0.3%	20µM*	-13.3%	9.7%	i
O=C(c1cc(COc2ccc(F)cc2Cl)on1)N1CCN(c2cnccn2)CC1	x	0.9%	-11.8%	-2.4%	31.6µM*	i
CCOc1cccc(C2C=C(c3ccc4c(c3)OCO4)NC(c3ccc(Cl)cc3)N2)c1O (centres undefined)	x	2.4%	3.5%	x	x	x
N[C@@H](Cn1ccc(=O)c(O)c1)C(=O)O	x	2.7%	x	x	x	x
CCCN1CNc2c(c(=O)[nH]c(=S)n2CCc2cc(Cl)ccc2Cl)C1	x	-2.0%[36.9 µM]	1.8%	x	x	x
CCOc1cc(CNC(=O)c2cc(-c3ccc(Cl)s3)nc3ccccc23)ccc1OC	i	x	-28.0%	x	12.3%	i
CC(=O)Nn1c(-c2ccccc2)cc2ccccc21	i	0.1%	14.1µM*	-1.4%	-3.5%	i
CC(Oc1cccc(Cl)c1)C(=O)NCc1ccc(S(N)(=O)=O)cc1 (centres undefined)	i	-0.5%	-1.3%	0.9%	-1.1%	i
Cc1cc(SCC(=O)N(C)C2CCCCC2)nc2ccccc12	i	0.2%	-2.7%	-1.1%	17.8µM*	i
CCCS(=O)(=O)c1nc(S(=O)(=O)c2ccc(C)cc2)c(N(C)Cc2ccccc2)s1	i	x	-1.3%	x	15.9%	i
COc1ccccc1/C=C1/C(=O)N(c2cc(C)cc(C)c2)C(c2cccc([N+](=O)[O-])c2)S1(=O)=O (centres undefined)	i	-14.0%	-2.4%	-1.6%	11.2µM*	i
COC(=O)C1=C(C)N(Cc2ccccc2)C(=NCC2CC2)N[C@H]1c1ccc(Br)cc1	x	x	x	-1.1%	x	x

Assay outcomes: PubChem BioAssay, National Center for Advancing Translational Sciences (NCATS)
